This is an account of results in PubChem BioAssay (NCI).

Holding throughout (test): NCI-60 one-dose screen, 48 h (100 = growth as untreated, 0 = no growth, -100 = all killed)
For one assay, the system named is DU-145 prostate. Particulars: 10 µM unless noted.
The test system of the next assay is K-562 leukemia. Particulars: 10 µM unless noted.
A further assay concerns MALME-3M melanoma. The settings on record: 10 µM unless noted.
A further assay relates to MDA-MB-231 breast. Particulars: 10 µM unless noted.
The test system of a further assay is RXF 393 renal. Particulars: 10 µM unless noted.
The test system of the next assay is SF-268 CNS. The settings on record: 10 µM unless noted.
The next assay concerns SF-295 CNS. Particulars: 10 µM unless noted.
For another assay, the system named is SF-539 CNS. Particulars: 10 µM unless noted.
For the next assay, the system named is UACC-257 melanoma. Particulars: 10 µM unless noted.
For another assay, the system named is M14 melanoma. Particulars: 10 µM unless noted.
A further assay concerns HCT-15 colon. The settings on record: 10 µM unless noted.
Another assay concerns HT29 colon. The settings on record: 10 µM unless noted.
Another assay concerns SNB-75 CNS. The settings on record: 10 µM unless noted.
Another assay relates to U251 CNS. The settings on record: 10 µM unless noted.
The next assay deals with PC-3 prostate. The settings on record: 10 µM unless noted.
The subject of another assay is SK-MEL-5 melanoma. The settings on record: 10 µM unless noted.
For another assay, the system named is UACC-62 melanoma. Particulars: 10 µM unless noted.
Another assay deals with LOX IMVI melanoma. Particulars: 10 µM.
In a further assay the test system is SK-MEL-28 melanoma. Particulars: 10 µM unless noted.
The test system of a further assay is SNB-19 CNS. Particulars: 10 µM unless noted.

Structures are written as SMILES. The panel holds about 83,000 compounds, 20% with a hit somewhere; the sample as a whole holds those more often.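 Plates (96-well) were seeded with cells, treated with compound at one concentration, and incubated for 48 hours before percent growth was determined.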 Unmarked numbers belong to inactive results. The source made the active and inactive calls. How the source made its calls: active means growth percent below 10; inactive means the rest.

As to `CC(=O)OC[C@@]1(C)C2CC[C@]3(C)C(CC=C4C5CC(C)(C)CC[C@]5(C(=O)Nc5ccc(C)cc5)CC[C@]43C)[C@@]2(C)C[C@@H](OC(C)=O)[C@@H]1OC(C)=O` (stereo not given in full), the growth with DU-145 prostate was 49%; in the assay on K-562 leukemia it was 21.6%; with MALME-3M melanoma, 60.6%; with MDA-MB-231 breast it was 66.1%; in the assay on RXF 393 renal, 82.2%; with SF-268 CNS it was 57.4%. The growth with SF-295 CNS was 31.2%; in the assay on SF-539 CNS, 43.1%; in the assay with UACC-257 melanoma, 23.9%; in the assay on M14 melanoma, 51.9%; in the assay with HCT-15 colon, 35.1%; with HT29 colon, 30.6%. Moreover, the growth with SNB-75 CNS is 57%; with U251 CNS it was 40.7%; in the assay with PC-3 prostate it was 34.3%; with SK-MEL-5 melanoma, 7.75% (active); in the assay on UACC-62 melanoma, 48.2%; in the assay on LOX IMVI melanoma, 12.5%. Besides, the growth with SK-MEL-28 melanoma was 77.1%.

Turning to `S=c1c2ccccc2nc2n1CCc1c-2[nH]c2ccccc12`, the growth in the assay on DU-145 prostate is 68.1%; in the assay on K-562 leukemia, 57.8%; in the assay with MALME-3M melanoma, 54.2%; in the assay on MDA-MB-231 breast, 40.8%; in the assay with RXF 393 renal, 28.7%; with SF-268 CNS it was 57.7%. Moreover, the growth is 63.4% with SF-295 CNS; 43.4% with SF-539 CNS; 66.1% in the assay with UACC-257 melanoma; 70.1% in the assay with M14 melanoma; 68.9% in the assay with HCT-15 colon; 78.8% with HT29 colon. Besides, the growth with SNB-19 CNS is 16.1%; with U251 CNS, 73.8%; in the assay with PC-3 prostate, 60.8%; in the assay on SK-MEL-5 melanoma it was 67%; in the assay on UACC-62 melanoma, 64.1%.

As for `Cc1ccc([C@H]2C(C(=O)c3ccc(Cl)cc3)C3(N[C@@H]2c2ccccc2)C(=O)Nc2ccc(Cl)cc23)cc1` (stereo not given in full), the growth in the assay with DU-145 prostate was 71.8%; in the assay on K-562 leukemia, 22.2%; with MALME-3M melanoma, 87.2%; in the assay on MDA-MB-231 breast, 50.7%; with RXF 393 renal it was 27%; in the assay with SF-268 CNS, 55.8%. For the same compound, the growth in the assay with SF-295 CNS was 48.2%; in the assay with SF-539 CNS, 77%; in the assay with UACC-257 melanoma it was 69.8%; in the assay with M14 melanoma, 44.8%; in the assay with HCT-15 colon it was 47.1%; in the assay with HT29 colon, 3.1% (active). Also, the growth in the assay with SNB-19 CNS is 66.2%; in the assay with U251 CNS it was 47.9%; in the assay on PC-3 prostate, 14%; with SK-MEL-5 melanoma, 77.9%; in the assay on UACC-62 melanoma it was 33.8%; in the assay on LOX IMVI melanoma it was 39.8%. Further, in the assay on SK-MEL-28 melanoma, the growth is 69.4%.

Consider `CCCSc1nc(NCCc2c[nH]c3ccccc23)c(C#N)c(-c2ccc(OC)cc2)n1`, for which the growth in the assay on DU-145 prostate is 62.2%; in the assay on K-562 leukemia it was 23.5%; in the assay on MALME-3M melanoma, 83.1%; in the assay on MDA-MB-231 breast it was 41.2%; in the assay with RXF 393 renal, -17.3% (active); with SF-268 CNS, 57.4%. For the same compound, the growth is 29.7% with SF-295 CNS; 50.6% in the assay on SF-539 CNS; 89.8% with UACC-257 melanoma; 63.5% with M14 melanoma; 21.8% in the assay with HCT-15 colon; 22.5% with HT29 colon. Further, the growth with SNB-75 CNS was 78.9%; with U251 CNS, 41.5%; in the assay with PC-3 prostate, 15.1%; with SK-MEL-5 melanoma it was 29.5%; in the assay with UACC-62 melanoma, 71.7%; in the assay with LOX IMVI melanoma, 37.1%. In addition, in the assay with SK-MEL-28 melanoma, the growth is 71.4%.

With `COc1c(F)ccc(C(=O)Nc2ccc3nc(NC(=O)C4CCCN(S(=O)(=O)c5ccc(C#N)cc5)C4)sc3c2)c1F` (stereo not given), the growth with DU-145 prostate was 95.7%; with K-562 leukemia, 62.6%; in the assay with MALME-3M melanoma it was 97.5%; in the assay on MDA-MB-231 breast it was 99.1%; in the assay on RXF 393 renal, 46.7%; with SF-268 CNS, 93.5%. Moreover, the growth in the assay with SF-295 CNS was 90.1%; with SF-539 CNS it was 73.1%; with UACC-257 melanoma, 87.1%; with M14 melanoma it was 92.7%; in the assay with HCT-15 colon, 90.1%; with HT29 colon it was 85.8%. The growth with SNB-19 CNS was 100%; with U251 CNS it was 89.3%; in the assay with PC-3 prostate it was 81.9%; with SK-MEL-5 melanoma it was 82.5%; in the assay with UACC-62 melanoma, 78.7%; in the assay with LOX IMVI melanoma it was 95.4%.

As for `Cc1cccc(NC(=O)[C@]23CCC(C)(C)CC2C2=CCC4[C@@]5(C)C[C@@H](O)[C@H](O)[C@@](C)(CO)C5CC[C@@]4(C)[C@]2(C)CC3)c1` (stereo not given in full), the growth with DU-145 prostate is 32.2%; with K-562 leukemia, 15.5%; with MALME-3M melanoma it was 28.3%; with MDA-MB-231 breast it was -19.1% (active); in the assay on RXF 393 renal, -49% (active); in the assay on SF-268 CNS, 41%. In addition, the growth was 4.56% (active) in the assay with SF-295 CNS; -2.33% (active) with SF-539 CNS; 39.8% with UACC-257 melanoma; 36.1% in the assay on M14 melanoma; -5.5% (active) in the assay with HCT-15 colon; -56.1% (active) in the assay with HT29 colon. Besides, the growth with SNB-75 CNS was 43.7%; in the assay with U251 CNS it was 27.8%; with PC-3 prostate, 13.3%; in the assay on SK-MEL-5 melanoma, -90.7% (active); with UACC-62 melanoma it was 20.3%; with LOX IMVI melanoma, -75.2% (active). Besides, in the assay on SK-MEL-28 melanoma, the growth is 32.5%.

`COc1ccc(/C=C/c2nc3ccccc3c(=O)n2CC(=O)Nc2ccc(OC)cc2)cc1`: the growth in the assay with DU-145 prostate is 77.2%; with K-562 leukemia it was 95.3%; with MALME-3M melanoma it was 73.7%; in the assay on MDA-MB-231 breast, 27.3%; in the assay on RXF 393 renal it was 70.5%; with SF-268 CNS it was 71.4%. In addition, the growth in the assay on SF-295 CNS was 74.6%; in the assay with SF-539 CNS, -18.5% (active); in the assay with UACC-257 melanoma it was 103%; in the assay with M14 melanoma it was 90.3%; in the assay with HCT-15 colon it was 88.4%; in the assay on HT29 colon, 72.9%. The growth with SNB-19 CNS is 51.9%; with U251 CNS, 25.6%; in the assay on PC-3 prostate, 46.1%; in the assay on SK-MEL-5 melanoma it was 92.3%; in the assay with UACC-62 melanoma, 74.7%; in the assay with LOX IMVI melanoma, 64.8%. Further, in the assay on SK-MEL-28 melanoma, the growth was 103%.
